# M18AAP inhibitor = PfM18AAP enzyme inhibition; recombinant PfM18AAP, H-Glu-NHMec fluorogenic cleavage; hit rate 1.2% among 290,000; AID 1822; inhibition, % at 7.35 µM;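 active = inhibition above the campaign mean inhibition over all tested compounds plus 3 SD, cut at about 28% in these data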;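 note: 0% = plate median of test compound wells and 100% = 2 mM ZnCl2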
# SUMO Mot1 rescue = blocks SUMOylation pathway, rescuing yeast Mot1-301 growth | S. cerevisiae Mot1-301 growth rescue, ATP luminescence, 38.5C; percent above DMSO median, 100 means doubled | hit rate 1% among 320,000 | AID 2716 | growth rescue, % at 18.8 µM;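 active = every valid replicate shows activation above 250% relative to neutral control wells; inactive = the rest, any valid replicate at or below 250%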;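 note: OY570 slx delta 5 strain wells were the positive control but not used for scaling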
# HIF act = HIF pathway transcriptional activation; U2OS HRE-luciferase reporter, luminescence; normalized: DMSO 0%, desferrioxamine 100%; activation, % at 7.5 µM (by protocol); hit rate 0.32% among 300,000;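 active = mean activation of at least 10% of the iron chelator positive control signal, with at least half of replicates also reaching 10%; inconclusive = mean and replicate majority disagree about reaching 10%; inactive = mean and most replicates under 10%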
# ALR inh = human ALR oxidase inhibition via reduced H2O2; P55789; purified ALR, DTT oxidation, H2O2 HRP-luminol luminescence; inhibition, % (concentration not given with the values); hit rate 3.8% among 290,000; AID 485317;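 active = mean replicate inhibition above about 79%, with every replicate also reaching it, limit read from the data; inconclusive = only one of the two criteria met; inactive = mean below limit and not every replicate reaching it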
# Target sequence (P55789 whole entry, looked up): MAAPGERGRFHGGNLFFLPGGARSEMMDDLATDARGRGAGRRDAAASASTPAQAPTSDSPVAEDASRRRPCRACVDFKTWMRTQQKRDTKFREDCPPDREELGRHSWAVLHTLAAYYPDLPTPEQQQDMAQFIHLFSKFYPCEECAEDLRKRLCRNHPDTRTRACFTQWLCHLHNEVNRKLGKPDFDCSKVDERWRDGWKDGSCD
# The depositor's hits bear a star; i = inactive; ? = inconclusive; . = no result shown. In the library only some 5.3% were active in any assay of this set; here they are far more common.
SMILES,M18AAP inhibitor,SUMO Mot1 rescue,HIF act,ALR inh
CCC(C)(C)n1nnnc1CN1CCc2ccccc21,-6,-7,0,98*
Oc1c(Br)cc(C=Nc2ccc3nc(-c4ccccc4)[nH]c3c2)c(O)c1Br,29*,-4,2,23
CC(=O)Nc1cccc(C(=O)/C=C/c2cccs2)c1,5,-7,1,97*
CC(=O)C(=Nc1ccccc1Cl)NNc1ccc(Cl)cc1,-64,141,3,95*
COc1cc(NC(=O)CSc2nc3[nH]c(=O)cc(O)c3s2)cc(OC)c1OC,.,737,.,99*
Cc1ccc(-n2c(O)c(/C=C3/C(c4ccccc4)=Nc4ccccc43)c(=O)[nH]c2=O)cc1,-4,-18,3,98*
CC(=O)NS(=O)(=O)c1ccc(N=c2ssc3c2-c2ccc(C)cc2NC3(C)C)cc1,10,275,1,100*
COc1cc(/C=C2/C(=O)c3cccc([N+](=O)[O-])c3C2=O)c(Br)cc1O,30*,-2,.,.
CN(CC(=O)Nc1cccc(F)c1)C(=O)c1ccccc1OCC(=O)Nc1cccc(C(F)(F)F)c1,.,7,0,-9
O=C(CN1C(=O)C2CC=CCC2C1=O)Nc1ccc(S(=O)(=O)N2CCOCC2)cc1 (configuration not stated),-5,297*,0,1
Cc1oc(-c2ccccc2F)nc1CS(=O)CC(=O)NC1CCCCC1 (configuration not stated),-2,-3,0,98*
CCCCn1c(N)c(N(Cc2ccccc2OC)C(=O)CN2C(=O)NC3(CCCC3)C2=O)c(=O)[nH]c1=O,.,11,0,-4
NCCCCCc1nnc(SCc2ccc(Cl)c(Cl)c2)o1,4,297,0,-6
CCOc1ccc(CN2C(=O)CC(=O)N(S(=O)(=O)c3ccc(OCC)cc3)C2=O)cc1,-4,8,0,.
O=C(CNc1ccc2ccccc2c1)NNC1=NCCC1,19,-11,0,84*
S=c1[nH]nc(-c2cccnc2)n1/N=C/c1ccc(Br)s1,-8,6,1,3
COc1ccc(C(=O)CSc2ccc(-c3ccco3)nn2)cc1,-26,300,0,?
O=C(N/N=C\c1c(O)ccc2ccccc12)c1ccc(Cn2cccn2)o1,1,.,38*,-43
CC(NC(=O)C1CCCN1S(=O)(=O)c1ccc2c(c1)n(C)c(=O)c(=O)n2C)c1ccccc1 (configuration not stated),-1,i,0,-4
CCCn1c(SCC(=O)N2CCc3ccccc3C2)nc2c1c(=O)n(C)c(=O)n2C,-6,-11,735*,-7
O=C(Nc1ccc(F)cc1)C1CCN(S(=O)(=O)c2cccc3nonc23)CC1,3,-15,1,-3
CN(C)c1ccc(/C=N/NC(=O)C[n+]2ccccc2)cc1,.,-19,1,99*
CCCC(=O)N(CCN1CCOCC1)c1nc2cc(C)c(C)cc2s1,6,27,1,95*
CCCN(CC(=O)Nc1ccc(F)c(F)c1F)C(=O)C1=COCCO1,.,-4,-1,-5
CCOC(=O)c1c(C)n(O)c2ccc(Cl)cc2c1=O,5,1,0,4
SMILES,M18AAP inhibitor,SUMO Mot1 rescue,HIF act,ALR inh
CN(C)c1ccc(/C=c2\sc3n(c2=O)CCCN=3)cc1,5,20,0,99*
CCCc1nnc(NC(=O)Cn2c(=O)oc3cc(Br)ccc32)s1,-1,5,.,-10
c1ccc(OCc2nc3ccccc3s2)cc1,5,17,1,-1
COc1ccc(-c2nc(SC(C)C(=O)NCC3CCCO3)n[nH]2)cc1 (configuration not stated),.,-20,3,-3
C[C@@H](NC(=O)[C@@H]1Cc2ccccc2CN1)C(=O)NCc1ccco1,7,9,0,0
Cc1nn(C)c(C)c1NC(=O)COc1ccc(F)cc1Br,.,-14,.,-9
Cc1ccccc1OCCC(=O)Nc1cc(S(=O)(=O)N2CCOCC2)ccc1OC(C)C,-3,9,0,7
CCOc1cccc(-c2cc(C(=O)NN)[nH]n2)c1,4,10,2,79*
CN1C(=O)C(N=Nc2ccccc2C(=O)O)N(C)C1=S (configuration not stated),18,-6,0,98*
COc1cc(CC(=O)OCC(=O)Nc2cc([N+](=O)[O-])ccc2Cl)cc(OC)c1OC,-1,4,0,-5
COC(=O)c1[nH]c(=O)c2ccccc2c1OCc1ccccc1,-1,-7,0,.
Cn1c(=O)c2c(nc(N3CCCCC3)n2CC(O)COc2ccccc2)n(C)c1=O (configuration not stated),1,-17,-1,-11
Cn1ccnc1SCC(=O)Nc1cccc(O)c1,-1,-34,0,-10
CC(C)(C)c1ccc(C(=O)Oc2ccccc2CCC(=O)O)cc1,-6,-28,0,91*
Cc1ccc(S(=O)(=O)/N=C2/NC(=O)/C(=C\c3ccco3)S2)cc1,4,14,.,11
CC(=O)c1sc2nc(C)cc(C)c2c1N,-9,10,0,.
COc1ccc2ccccc2c1/C=N/N1C(=O)CSC1=S,30*,-15,0,.
Cc1cn(CCC(=O)Nc2ccc(N3CCOCC3)cc2)c2ccccc12,1,3,2,82*
COc1cccc(N2CCN(Cc3nc(N)nc(Nc4ccccc4)n3)CC2)c1,9,1,0,97*
COc1ccc(N2CCN(C(=O)CSc3nnc(-c4cccnc4)n3-c3ccccc3)CC2)cc1,-5,-11,0,94*
CCCn1c(SCC(=O)Nc2cccc(F)c2)nc(O)cc1=O,.,59,.,99*
O=C(N/N=C/c1ccc(N2CCCCC2)o1)c1ccccc1[N+](=O)[O-],10,0,-1,-6
CN1c2cccc3cccc(c23)N(C)C1(C)C,10,-16,0,87*
CCOCCc1nn2c(=O)cc(CSCC(=O)Nc3ccc(OC)cc3)nc2s1,-17,63,0,-3
Cc1cc(=O)oc(C)c1C(=O)Nc1cccc2nonc12,-6,324*,0,5
SMILES,M18AAP inhibitor,SUMO Mot1 rescue,HIF act,ALR inh
COc1ccc(C(=O)NCCS(=O)(=O)N2CCc3ccccc3C2)cc1,.,530*,0,-3
COc1ccc(-n2c(N)cc(=O)nc2SCC(=O)N2CCN(c3ccccc3)CC2)cc1,7,-2,0,99*
CN1CCC(=O)N(CCSc2ccc(Br)cc2)CC1,.,4,1,.
COC(=O)c1ccc2c(c1)C(C)(C)C(/C=C/c1ccccc1O)=[N+]2C,4,-3,-3,87*
CCc1nnc(NC(=O)CSc2nnc(C)c(=O)n2N)s1,-10,-1,0,95*
CC12CC3(C)CC(C)(C1)CC(C(=O)NCc1cccnc1)(C2)C3,-6,-2,-10,-8
COc1cc(/C=N/NC(=O)c2cnccn2)ccc1O,10,9,0,-16
CCCCCN(C(=O)CCC(=O)OC(C)C(=O)Nc1cccc(C#N)c1)c1c(N)n(CCCC)c(=O)[nH]c1=O (configuration not stated),.,303*,0,-35
COc1cc(C(=O)N2CCC(O)(c3ccccc3)CC2)cc(OC)c1OC,5,8,0,-4
CC(C)(C)NC(=O)NCc1cccnc1,1,-17,0,-7
CCCOC(=O)C(C)n1c(-c2ccccc2)nc2ccccc2c1=O (configuration not stated),-15,-15,0,91*
CC1(C)CC(=O)C2=C(C1)Nc1ccccc1NC2c1ccc(F)c(F)c1 (configuration not stated),6,4,0,99*
Cc1ccc(-n2ccnc(SCC(=O)NC3CCCC3)c2=O)cc1Cl,.,-5,0,.
COc1cc2[nH]c(=S)nc(NCc3ccccc3)c2cc1OC,5,-3,-1,-7
CN(C)C(=C(C#N)C#N)N1CCN(c2ccc(Cl)c(Cl)c2)CC1,5,8,-1,.

# From PubChem
